Out of some 66,000 compounds screened, about 960 (1.5%) showed an effect of 50% or more. Shown is part of a subset that was picked to be rich in strong results.

The subject of this experiment is Trypanosoma brucei. Description: Trypanosoma brucei 72 hour study. It is filed as functional, organism-based. More on the design: scale not given: in the data most compounds retested in dose-response had high values.

As to `Cc1nnc2n1CCN(C(=O)CN(C)Cc1ccccc1)C2`, where the note is “30.3 µM, […]”, the “Percent Effect” value is listed as -14.91%.

Take `O=C(NCC1CCOCC1)[C@@H]1CC[C@@H]2[C@@H](CCN2Cc2ccncc2)O1.O=C(O)C(F)(F)F.O=C(O)C(F)(F)F`: the “Percent Effect” value (30.3 µM, […]) is listed as -62.66%.

Take `CCc1noc(CCC(=O)N[C@@H]2CC[C@@H](n3ccnc3C)[C@@H]2O)n1`: the “Percent Effect” value (30.3 µM, […]) was -7.313%.

As for `O=C(O)C(F)(F)F.c1coc(CN2CCO[C@H]3[C@H](OCC4CC4)CC[C@@H]32)c1`, the “Percent Effect” value (30.3 µM, […]) is 0.4404%.

As to `Oc1ccc(Br)c(CNc2cccc(-c3nnc[nH]3)c2)c1`, where the note is “30 µM, 30.03 µM”, the “Percent Effect” value is recorded as 56.16%.

For the compound `Oc1c(F)cc(CNc2cccc(-c3nnc[nH]3)c2)cc1F`, the “Percent Effect” value (30 µM, 30.03 µM) is given as -51.33%.

In the case of `c1cc(NCc2ccsc2)cc(-c2nnc[nH]2)c1`, where the note is “30 µM, 30.03 µM”, the “Percent Effect” value was -50.24%.

In the case of `CCCc1nc2c(c(C)c(C)n2Cc2ccccn2)c(N)c1CC`, the “Percent Effect” value (30.3 µM, […]) came out at 99.32%.

`CCCc1nc2c(c(C)c(C)n2Cc2ccncc2)c(N)c1CC`: the “Percent Effect” value (30.3 µM, […]) turned out to be 11.66%.

For `CCCc1nc2c(c(C)c(C)n2Cc2cccnc2)c(N)c1CC`, the “Percent Effect” value (30.3 µM, […]) was 26.57%.

As for `COc1cccc(-c2noc(C3CCN(Cc4ccc(C)cc4)C3)n2)c1.Cl` (stereo unspecified), for the setting “30.3 µM, […]”, the “Percent Effect” value amounted to 4.598%.

Turning to `Cc1nc(=O)c2ccccc2n1C1=CCN(CC(=O)N2CCCC2)CC1`, the “Percent Effect” value (30.3 µM, […]) turned out to be 9.131%.

In the case of `CCN1CCC2(CC1)OCCN2C(=O)c1cc(Cl)c(OC)c(Cl)c1.Cl`, the “Percent Effect” value (30 µM, 30.03 µM) was found to be 89.37%.

Regarding `CCCOc1c(Cl)cc(C(=O)N2CCOC23CCN(C)CC3)cc1Cl`, for the setting “30 µM, 30.03 µM”, the “Percent Effect” value is recorded as -15.42%.

Turning to `COCC1CC2(CCN(C(=O)c3ccc(OC)c(Cl)c3)CC2)CO1` (stereo unspecified), the “Percent Effect” value (30 µM, 30.03 µM) was -6.719%.

For `COc1cc(C(=O)N2CCCS2(=O)=O)cc(Cl)c1OC`, the “Percent Effect” value (30 µM, 30.03 µM) is reported as -12.01%.

Regarding `COc1ccc(C(=O)N2C[C@@H](CN3CCCCC3)[C@@H](CO)C2)cc1Cl`, where the note is “30 µM, 30.03 µM”, the “Percent Effect” value is 22.63%.

Regarding `CCN1CCC2(CC1)OCCN2C(=O)c1ccc(OC)c(Cl)c1.Cl`, for the setting “30 µM, 30.03 µM”, the “Percent Effect” value worked out at 50.46%.

`COc1ccc(-c2cc3nn(CC(=O)NC(C)C)c(=O)n3c(C)n2)cc1`: where the note is “30 µM, 30.03 µM”, the “Percent Effect” value is reported as -13.21%.

In the case of `Cc1cc(C)cc(CN2CCN(Cc3cccc(CCN)c3)CC2=O)c1`, the “Percent Effect” value (30 µM, 30.03 µM) stood at 35.33%.

Take `CCc1cc(CN2C[C@H]3CC[C@@H]2CN(C2Cc4ccccc4C2)C3)on1`: where the note is “30 µM, 30.03 µM”, the “Percent Effect” value stood at 10.13%.

As to `Cc1nnc(CN2CCCC2c2ccc(C(C)(C)C)cc2)o1` (stereo unspecified), under “30.3 µM, […]”, the “Percent Effect” value is recorded as 86.15%.

`Cc1nnc(CN2CCCC2c2ccsc2)o1` (stereo unspecified): for the setting “30.3 µM, […]”, the “Percent Effect” value is -40.61%.

In the case of `Cc1nnc(CN2CCCC2c2ccc(Cl)c(Cl)c2)o1` (stereo unspecified), the “Percent Effect” value (30.3 µM, […]) stood at 3.085%.

Turning to `Cc1ccc(CN(CCCn2ccnc2)Cc2cc(F)ccc2F)s1.O=C(O)CC(O)(CC(=O)O)C(=O)O`, for the setting “30.3 µM, […]”, the “Percent Effect” value is -12.95%.

Take `Cc1ccccc1-n1cnnc1SCC(=O)NCC1CCCO1` (stereo unspecified): the “Percent Effect” value (30 µM, 30.03 µM) is -21.19%.

For the compound `Cc1ccccc1-n1cnnc1SCCOCC1CCCO1` (stereo unspecified), under “30 µM, 30.03 µM”, the “Percent Effect” value is recorded as -22.78%.

For the compound `Cc1ccccc1-n1cnnc1SCC1CCCCO1` (stereo unspecified), the “Percent Effect” value (30 µM, 30.03 µM) is 69.07%.

Take `O=C(CCc1cccs1)N1CCCC(n2ccnc2)C1` (stereo unspecified): the “Percent Effect” value runs as follows: (10 µM) -23.55%; (30.3 µM, […]) 37.83%.

Turning to `Cc1cc(NC(=O)NC2CCN(C(C)C)CC2)c2ncccc2c1`, where the note is “30 µM, 30.03 µM”, the “Percent Effect” value is on record as 56.47%.

With `Cc1cc(NC(=O)N2CCCC2C(=O)NC2CC2)c2ncccc2c1` (stereo unspecified), the “Percent Effect” value (30 µM, 30.03 µM) is listed as -28.65%.

Take `Cc1cc(NC(=O)N2CCCC2C(C)(C)O)c2ncccc2c1` (stereo unspecified): the “Percent Effect” value (30 µM, 30.03 µM) was -36.24%.

As to `Cl.c1cn(-c2cncc(C3CCNCC3)n2)cn1`, the “Percent Effect” value (30.3 µM, […]) is on record as -40.04%.

Take `CN(C)C(=O)CN1CCC2(COCc3cnc(-c4cccnc4)nc32)C1.O=C(O)C(F)(F)F.O=C(O)C(F)(F)F` (stereo unspecified): the “Percent Effect” value (30.3 µM, […]) is on record as -72.36%.

Turning to `CN(C)C(=O)c1n[nH]c2c1CN(CC1CCCCC1)C2.O=C(O)C(F)(F)F.O=C(O)C(F)(F)F`, the “Percent Effect” value (30.3 µM, […]) is -36.34%.

As for `CC(=O)N1CCN(C(=O)CCNc2snc(Cl)c2C#N)CC1`, the “Percent Effect” value (30 µM, 30.03 µM) was -13.74%.

On to `CC(C)(C)CCN1CCN(c2snc(Cl)c2C#N)CC1`, for which the “Percent Effect” value (30.3 µM, […]) was found to be 100.4%.

Regarding `CC(=O)N1CCN(CCNc2snc(Cl)c2C#N)CC1`, the “Percent Effect” value (30 µM, 30.03 µM) is 1.028%.

For `N#Cc1c(Cl)nsc1N1CCN(CC2CC2)CC1`, the “Percent Effect” value (30.3 µM, […]) is reported as -23.59%.

Regarding `N#Cc1c(Cl)nsc1NCc1ccc(N2CCC(CO)CC2)cc1`, the “Percent Effect” value (30 µM, 30.03 µM) is -28.26%.

As for `N#Cc1c(Cl)nsc1N1CCN(CC2CCCCC2)CC1`, the “Percent Effect” value (30.3 µM, […]) amounted to 100.2%.

`CC(C)COCC1CN(C(=O)c2cscn2)Cc2ncn(C)c21.O=C(O)C(F)(F)F` (stereo unspecified): where the note is “30.3 µM, […]”, the “Percent Effect” value is reported as -83.42%.

Turning to `CN(C)CCOCc1cncc2c1CCN(Cc1ccccn1)C2.O=C(O)C(F)(F)F.O=C(O)C(F)(F)F.O=C(O)C(F)(F)F`, the “Percent Effect” value (30.3 µM, […]) was -28.23%.

On to `Cc1nc(CN2CC[C@H]3[C@@H]2CCC(=O)N3c2cnn(C)c2)cs1.O=C(O)C(F)(F)F`, for which the “Percent Effect” value (30.3 µM, […]) is -10.95%.

Consider `Cc1ccc(CN(CCCn2ccnc2)Cc2c[nH]nc2C(C)(C)C)s1.O=C(O)CC(O)(CC(=O)O)C(=O)O`, for which the “Percent Effect” value (30.3 µM, […]) is listed as -172%.

Source of the values: ChEMBL document CHEMBL3988442, “University of Dundee, Small-Polar-MMV Screening Library” (2021).
